Measurements taken from PubChem BioAssay (NCI).
Compounds without any hit were thinned out: in the full panel of roughly 83,000, 20% have a hit.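 48-hour exposure, single concentration, 96-well plates; percent growth endpoint where 0 means no net growth. Active: below 10.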 Unmarked numbers belong to inactive results. The source made the active and inactive calls.

How the values were obtained:
Experiment in all cases: NCI-60 one-dose screen, 48 h (100 = growth as untreated, 0 = no growth, -100 = all killed)
Conditions in all cases: 10 µM unless noted
HCT-15 colon = test system: HCT-15 colon
HT29 colon = test system: HT29 colon
SNB-75 CNS = test system: SNB-75 CNS
SNB-19 CNS = test system: SNB-19 CNS
U251 CNS = test system: U251 CNS
PC-3 prostate = test system: PC-3 prostate
SK-MEL-5 melanoma = test system: SK-MEL-5 melanoma
UACC-62 melanoma = test system: UACC-62 melanoma
LOX IMVI melanoma = test system: LOX IMVI melanoma
SK-MEL-28 melanoma = test system: SK-MEL-28 melanoma
SK-MEL-2 melanoma = test system: SK-MEL-2 melanoma
EKVX NSCLC = test system: EKVX NSCLC
SN12C renal = test system: SN12C renal
UO-31 renal = test system: UO-31 renal
ACHN renal = test system: ACHN renal
CAKI-1 renal = test system: CAKI-1 renal
CCRF-CEM leukemia = test system: CCRF-CEM leukemia
MOLT-4 leukemia = test system: MOLT-4 leukemia
A498 renal = test system: A498 renal
TK-10 renal = test system: TK-10 renal

Row | Structure (SMILES) | growth (HCT-15 colon) | growth (HT29 colon) | growth (SNB-75 CNS) | growth (SNB-19 CNS) | growth (U251 CNS) | growth (PC-3 prostate) | growth (SK-MEL-5 melanoma) [%] | growth (UACC-62 melanoma) | growth (LOX IMVI melanoma) | growth (SK-MEL-28 melanoma) | growth (SK-MEL-2 melanoma) [%] | growth (EKVX NSCLC) [%] | growth (SN12C renal) | growth (UO-31 renal) | growth (ACHN renal) | growth (CAKI-1 renal) | growth (CCRF-CEM leukemia) | growth (MOLT-4 leukemia) | growth (A498 renal) [%] | growth (TK-10 renal) [%]
1 | COC(=O)C(OC(C)=O)C(OC(C)=O)c1ccc(OC)c(OC)c1 (stereo unspecified) | 97.8% | 97.2% | 96.4% | 103% | 97.5% | 81.5% | 97.7 | 100% | 90% | 102% | 96.5 | 107 | 101% | 106% | 104% | 101% | 94.9% | 85.5% |  | 
2 | O=C(O)c1ccc(-c2nn(-c3ccc(C(F)(F)F)cc3)cc2CNc2ccc(Oc3ccccc3)cc2)cc1 | 43.2% | 67% | 80.6% | 82.7% | 67% | 90.6% | 78.9 | 77.5% | 82.5% | 89.1% | 90 | 66.9 | 78.2% | 60.1% | 65.9% | 91.8% | 76.7% | 67.6% |  | 
3 | Nc1c(C(=O)Nc2cccc3cnccc23)sc2nc3c(cc12)CN(Cc1ccccc1)CC3 | 107% | 108% | 96.5% | 99.6% | 108% | 91.3% | 98.8 | 96.4% | 103% | 111% | 116 | 101 | 97.5% | 75.5% | 99.9% | 90.1% | 109% | 107% |  | 
4 | O=C(CCN1CCCC1)Nc1ccc2c(NCCCc3ccccc3)c3ccccc3nc2c1 | 36.3% | 3.74% (active) | 23% | 24.6% | -58.9% (active) | -0.52% (active) | 67.4 | 43.5% | -87% (active) | 66.1% | 38.9 | 40.8 | 14% | 31.8% | 33.1% | 27.5% | -11.8% (active) | -18.5% (active) |  | 
5 | [O-][n+]1c(Cl)cc(Cl)c2ccccc21 | 99.8% | 122% | 101% | 102% | 92.9% | 81.2% | 109 | 98.9% | 97.4% | 104% | 123 | 76.9 | 101% | 78.5% | 99.5% | 92.6% | 87.5% | 88.7% | 73.2 | 
6 | CCCCCCNC(=O)Oc1ccc(/C(=C(\C)c2ccccc2)c2ccc(OCCN3CCCCC3)cc2)cc1 | 8.13% (active) | -6.46% (active) | 92.5% | 74.6% | 50.1% | 47.9% | 71.2 | 5.21% (active) | 53.9% | 48.8% | 75.3 | 77.7 | 71.4% | 39.4% | 90.2% | 44.8% | 60.7% | 43.7% |  | 
7 | COc1ccc(C(=O)c2cc(C)c(OC)c(C)c2)c(OC)c1NC(C)=O | 16.3% | 3.24% (active) | 56.2% | 22.9% | 21.4% | 20.9% | 20.6 | 31.6% | 32% | 49.5% | 26 | 56 | 34.8% | 40% | 24.9% | 42.4% | 20.8% | 38.7% |  | 51.9
8 | O=C1Nc2ccccc2/C1=C\c1c(-c2ccc(F)cc2)nc2ccccn12 | 58.2% | 58.7% | 71.3% | 77.7% | 93.3% | 62.5% | 58 | 65.1% | 68.3% | 87.2% | 75.5 | 45.6 | 82.5% | 41% | 54.9% | 44.3% | 67.9% | 57% | 70.8 | 
9 | CC1(C)NCCC[C@]2(C)[C@H]3CC[C@@H]4[C@H]5[C@H](C(=O)/C=C/c6ccco6)CC[C@]5(CO)CC[C@@]4(C)[C@]3(C)CC[C@@H]12 | 59.1% | 106% | 83% | 94.2% | 82% | 62.4% | 93.4 | 87.8% | 74.8% | 104% | 117 | 101 | 82.1% | 67.3% | 99.6% | 76.1% | 74.6% |  | 51.3 | 
10 | CCCCCCOc1ccc(/C=N/Nc2cc(C)nc3ccc(Cl)cc23)cc1 | -87.2% (active) | -42.3% (active) | -44.6% (active) | 2.26% (active) | -68.2% (active) | -39.4% (active) | 81.4 | 76.8% | -94.5% (active) | -30.3% (active) | 93.9 | 56.2 | -84.6% (active) | -89.8% (active) | -92% (active) | 3.33% (active) | -9.5% (active) | -26% (active) |  | 
11 | NC1=NN=C(N)C1=Cc1cc2ccccc2n2nnnc12 | 104% | 104% | 94.3% | 95.8% | 89% | 86.6% | 101 | 93.2% | 85.1% | 116% | 102 | 77 | 97.9% | 77.1% | 102% | 91.1% | 97.5% | 94.6% |  | 
